Data from PubChem BioAssay (NCATS).
Records with an inconclusive call do not appear. Activity calls are given as the source filed them. Unless noted, calls come from the whole dose curve; as a rule, active = well fitted curve in the direction sought with a large enough effect; inconclusive = small, poorly fitted or top-dose-only effect, or another doubt; inactive = no such curve, though single readings can be large; an effect the other way counts as inactive or inconclusive.

Tests used:
[1] = qHTS of Nrf2 Activators: LOPAC Validation (AID 624149)
Outline: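 Following overnight seeding in 5% FBS OPTI-MEM, AREc32_Fluc cells receive compounds for a 24 hr incubation at 37 deg C with 5% CO2. Steady-Glo is added, and after 30 min at RT luminescence is recorded.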

[2] = target: Arylsulfatase A (Homo sapiens) (UniProt P15289); assay: qHTS screen for enhancers of Arylsulfatase A (ASA1): LOPAC Validation Assay (AID 720538)
Arylsulfatase A (Homo sapiens), sequence (P15289 whole entry, looked up): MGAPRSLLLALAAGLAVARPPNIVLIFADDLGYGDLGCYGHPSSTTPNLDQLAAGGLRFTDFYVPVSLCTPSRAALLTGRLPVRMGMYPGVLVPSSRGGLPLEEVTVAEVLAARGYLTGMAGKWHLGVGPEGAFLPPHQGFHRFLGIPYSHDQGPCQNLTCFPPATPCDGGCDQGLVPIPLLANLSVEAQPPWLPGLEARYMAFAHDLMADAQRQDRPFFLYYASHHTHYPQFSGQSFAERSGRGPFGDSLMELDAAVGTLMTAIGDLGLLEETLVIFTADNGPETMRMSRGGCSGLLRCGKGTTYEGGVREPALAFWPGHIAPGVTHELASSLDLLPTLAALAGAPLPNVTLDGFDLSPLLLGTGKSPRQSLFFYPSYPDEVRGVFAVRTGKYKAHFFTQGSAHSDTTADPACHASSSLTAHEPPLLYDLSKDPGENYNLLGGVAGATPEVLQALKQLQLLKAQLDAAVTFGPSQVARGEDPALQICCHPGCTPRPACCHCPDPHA
Outline: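 SV40-transformed skin fibroblasts from an MLD patient (ASA-I179S) were treated with compounds for 48h at 37 degree C, then lysed with 0.5mM pNCS final substrate for 14h at room temperature; NaOH stop, fluorescence read (Ex=525 nm; Em=598 nm).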

[3] = qHTS for compounds that reverse cellular toxicity of Amyloid beta (A-beta) peptide in yeast: LOPAC Validation Assay (AID 720559)
Outline: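 Yeast cells expressing toxic A-beta were combined with pinned compounds in growth medium and incubated 48 hr at 30 C. Growth was read as absorbance at 600 nm and normalized to DMSO and to an equimolar FeCl3/clioquinol positive control.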

[4] = qHTS for Activators of Parkin Expression: LOPAC Validation Assay (NLuc Reporter) (AID 720572)
Outline: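 Cells harboring the Parkin-promoter coincidence reporter were treated for 24 h at seven concentrations. NLuc output was measured sequentially after the FLuc channel and scaled between DMSO and positive control values.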

[5] = qHTS for Activators of Parkin Expression: LOPAC Validation Assay (FLuc Reporter) (AID 720573)
Outline: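 Neuronal cell line stably carrying FLuc/NLuc coincidence reporter under Parkin promoter; cells plated 24 h, then compounds added in 7-point dose response for 24 h at 37 C. FLuc luminescence read; normalized to DMSO and positive control (100%).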

[6] = target: T1, Hexokinase-4 (Homo sapiens) + Glucokinase regulatory protein (Homo sapiens) (UniProt P35557+Q14397); assay: qHTS assay for inhibitors of recombinant human GCK-GKRP interaction: Diaphorase-coupled assay (AID 743205)
T1 sequence (P35557 whole entry, looked up): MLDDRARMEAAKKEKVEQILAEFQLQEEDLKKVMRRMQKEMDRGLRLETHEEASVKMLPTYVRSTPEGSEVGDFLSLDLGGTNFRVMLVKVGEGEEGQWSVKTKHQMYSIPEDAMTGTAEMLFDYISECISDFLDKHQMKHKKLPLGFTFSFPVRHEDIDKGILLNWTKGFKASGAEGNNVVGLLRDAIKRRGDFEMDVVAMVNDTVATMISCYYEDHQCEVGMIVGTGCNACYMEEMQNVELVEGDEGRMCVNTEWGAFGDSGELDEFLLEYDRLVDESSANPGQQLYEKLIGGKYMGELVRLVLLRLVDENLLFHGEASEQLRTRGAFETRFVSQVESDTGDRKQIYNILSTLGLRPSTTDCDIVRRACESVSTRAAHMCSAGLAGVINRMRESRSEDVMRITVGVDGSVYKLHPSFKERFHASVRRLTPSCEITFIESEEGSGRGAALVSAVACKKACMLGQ
T1 sequence (Q14397 whole entry, looked up): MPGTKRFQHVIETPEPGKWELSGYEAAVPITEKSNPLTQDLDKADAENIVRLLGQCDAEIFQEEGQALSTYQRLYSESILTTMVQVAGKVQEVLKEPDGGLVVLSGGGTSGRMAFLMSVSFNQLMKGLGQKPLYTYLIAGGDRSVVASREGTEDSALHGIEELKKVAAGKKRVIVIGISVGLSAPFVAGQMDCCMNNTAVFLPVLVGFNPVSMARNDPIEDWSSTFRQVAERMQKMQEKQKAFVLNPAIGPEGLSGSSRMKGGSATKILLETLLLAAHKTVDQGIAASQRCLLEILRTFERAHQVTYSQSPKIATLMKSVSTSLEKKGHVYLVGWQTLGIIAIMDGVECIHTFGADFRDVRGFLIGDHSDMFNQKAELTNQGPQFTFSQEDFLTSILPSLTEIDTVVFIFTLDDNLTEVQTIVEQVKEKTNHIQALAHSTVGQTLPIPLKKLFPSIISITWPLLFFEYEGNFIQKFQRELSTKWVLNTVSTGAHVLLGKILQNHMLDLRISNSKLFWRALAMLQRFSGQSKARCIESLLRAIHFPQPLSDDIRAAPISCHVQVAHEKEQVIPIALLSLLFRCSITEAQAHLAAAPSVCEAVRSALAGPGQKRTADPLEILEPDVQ
Outline: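 GST-GCK (10 nM) with FLAG-GKRP (10 nM), 5 mM glucose and 0.4 mM ATP in pH 7.6 Hepes; compounds preincubated 20 min with substrate. G6PDH/diaphorase coupling converts resazurin to resorufin, read kinetically (ex 525/em 590 nm) for 30 min.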

[7] = target: T1, Hexokinase-4 (Homo sapiens) + Glucokinase regulatory protein (Homo sapiens); assay: qHTS assay for inhibitors of recombinant human GCK-GKRP interaction: ADP-Glo assay (AID 743206)
Outline: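 Pin-transferred compounds meet a 15 nM GST-GCK/15 nM FLAG-GKRP/2 uM S6P mix (dispense concentrations). ATP is then added to 0.4 mM final with 5 mM glucose, and the reaction runs 60 min at room temperature. ADP is quantified luminescently.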

[8] = target: T1, Hexokinase-4 (Homo sapiens) + Glucokinase regulatory protein (Homo sapiens); assay: qHTS assay for inhibitors of recombinant human GCK-GKRP interaction: HTRF assay (AID 743207)
Outline: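 GST-GCK and FLAG-GKRP (5 nM each) were combined with 2 uM S6P in pH 7.1 Hepes/MgCl2/KCl/DTT buffer, then compound and anti-FLAG XL665/anti-GST K antibodies were added. After 60 min at room temperature, HTRF 665/615 nm emission was read.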

[9] = Natriuretic polypeptide receptor (hNpr1) antagonism - Pilot counterscreen GloSensor control cell line (AID 1347045; calls by dose curve)
Outline: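 The SNP-driven cGMP luminescence signal (50 uM, 20 min, room temperature) was measured in GloSensor HEK293 control cells. Compounds were tested as a LOPAC titration series and preincubated for 30-50 min.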

[10] = target: Atrial natriuretic peptide receptor 1 (Homo sapiens) (UniProt P16066); assay: Natriuretic polypeptide receptor (hNpr1) antagonism - Pilot screen (AID 1347049; calls by dose curve;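 note: HEK293 cells with hNpr1 and GloSensor cGMP luciferase stimulated by 0.1 nM hNppA; agonist-evoked cGMP luminescence read 20 min after hNppA addition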)
Outline: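 Cells expressing receptor plus cGMP biosensor are seeded and incubated overnight at 37C, then loaded with GloSensor reagent (2% final) at room temperature for 2 h. Library compounds go on for 30 min. A pre-read precedes agonist (hNppA, 0.1 nM final) and a 20-min readout.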

[11] = target: Atrial natriuretic peptide receptor 2 (Homo sapiens) (UniProt P20594); assay: Natriuretic polypeptide receptor (hNpr2) antagonism - Pilot subtype selectivity assay (AID 1347050; calls by dose curve)
Atrial natriuretic peptide receptor 2 (Homo sapiens), sequence (P20594 whole entry, looked up): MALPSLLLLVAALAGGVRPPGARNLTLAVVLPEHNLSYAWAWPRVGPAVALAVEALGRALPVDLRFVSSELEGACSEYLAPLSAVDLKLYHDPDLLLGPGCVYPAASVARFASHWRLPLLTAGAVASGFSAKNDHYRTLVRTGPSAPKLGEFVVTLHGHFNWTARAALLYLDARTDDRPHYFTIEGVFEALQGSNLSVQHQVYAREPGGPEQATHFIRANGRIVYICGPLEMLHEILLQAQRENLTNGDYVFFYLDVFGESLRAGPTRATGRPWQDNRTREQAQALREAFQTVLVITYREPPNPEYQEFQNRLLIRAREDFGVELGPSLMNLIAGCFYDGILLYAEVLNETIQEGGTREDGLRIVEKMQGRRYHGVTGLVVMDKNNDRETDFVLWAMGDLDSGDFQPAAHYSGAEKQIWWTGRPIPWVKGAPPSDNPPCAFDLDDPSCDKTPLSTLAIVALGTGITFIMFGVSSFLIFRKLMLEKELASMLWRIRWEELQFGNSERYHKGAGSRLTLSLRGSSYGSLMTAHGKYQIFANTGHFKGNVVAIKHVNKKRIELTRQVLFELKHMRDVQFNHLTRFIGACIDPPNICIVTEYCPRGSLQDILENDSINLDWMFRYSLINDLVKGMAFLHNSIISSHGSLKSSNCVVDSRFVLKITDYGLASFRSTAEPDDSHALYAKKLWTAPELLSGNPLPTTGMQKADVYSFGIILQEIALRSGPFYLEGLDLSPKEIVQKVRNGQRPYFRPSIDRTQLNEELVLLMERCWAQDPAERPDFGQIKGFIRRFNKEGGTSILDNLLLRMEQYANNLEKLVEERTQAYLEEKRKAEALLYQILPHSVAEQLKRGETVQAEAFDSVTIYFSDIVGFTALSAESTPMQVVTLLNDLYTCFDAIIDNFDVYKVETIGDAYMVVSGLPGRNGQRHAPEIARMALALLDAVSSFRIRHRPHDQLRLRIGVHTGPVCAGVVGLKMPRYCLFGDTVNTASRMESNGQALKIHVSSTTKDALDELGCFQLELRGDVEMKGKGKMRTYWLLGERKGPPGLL
Outline: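 Read-out: GloSensor luminescence (CCD imager), baseline vs post-stimulation. HEK293 cells expressing hNpr2; compounds pre-incubated 30-50 min at ambient temperature; hNppC 1 nM final, 20 min.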

[12] = target: T2, Tyrosine-protein phosphatase non-receptor type substrate 1 (Homo sapiens) + Leukocyte surface antigen CD47 (Homo sapiens) (UniProt P78324+Q08722); assay: CD47-SIRPalpha protein protein interaction - LANCE assay qHTS validation (AID 1347057; active = well fitted curve in the direction sought with a large enough effect in the signal ratio, with a control signal flat, not every such curve was filed as active; the % refers to the signal ratio)
T2 sequence (P78324 whole entry, looked up, the tested form may be a part): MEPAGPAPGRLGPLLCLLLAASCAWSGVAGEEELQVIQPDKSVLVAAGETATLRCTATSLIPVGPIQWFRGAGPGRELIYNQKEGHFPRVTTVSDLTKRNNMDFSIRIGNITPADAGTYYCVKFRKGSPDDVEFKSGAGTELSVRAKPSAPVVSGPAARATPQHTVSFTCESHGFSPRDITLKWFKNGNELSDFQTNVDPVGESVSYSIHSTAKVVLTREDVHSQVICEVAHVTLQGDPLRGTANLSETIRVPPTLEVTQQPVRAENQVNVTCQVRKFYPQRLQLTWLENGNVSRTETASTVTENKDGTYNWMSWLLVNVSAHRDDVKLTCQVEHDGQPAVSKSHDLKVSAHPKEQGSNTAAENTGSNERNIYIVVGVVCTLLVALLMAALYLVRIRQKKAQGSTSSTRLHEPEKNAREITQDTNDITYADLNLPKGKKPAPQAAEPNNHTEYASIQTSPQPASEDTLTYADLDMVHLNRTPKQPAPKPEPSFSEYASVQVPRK
T2 sequence (Q08722 whole entry, looked up, the tested form may be a part): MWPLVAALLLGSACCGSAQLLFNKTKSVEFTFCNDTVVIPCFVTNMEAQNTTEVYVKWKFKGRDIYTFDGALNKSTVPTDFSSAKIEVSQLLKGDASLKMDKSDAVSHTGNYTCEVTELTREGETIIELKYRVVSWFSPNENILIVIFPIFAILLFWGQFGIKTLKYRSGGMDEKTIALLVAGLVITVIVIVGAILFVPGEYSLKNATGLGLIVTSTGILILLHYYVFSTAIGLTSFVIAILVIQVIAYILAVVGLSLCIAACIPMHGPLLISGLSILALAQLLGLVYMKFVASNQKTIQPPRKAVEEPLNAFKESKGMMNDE
Outline: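 Inhibition of soluble CD47/SIRPalpha ectodomain association by titrated compounds, measured as 665/615 nm time-resolved FRET ratio after sequential 30 min room-temperature incubations.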

[13] = target: T2, Tyrosine-protein phosphatase non-receptor type substrate 1 (Homo sapiens) + Leukocyte surface antigen CD47 (Homo sapiens); assay: CD47-SIRPalpha protein protein interaction - HTRF assay qHTS validation (AID 1347058; active = well fitted curve in the direction sought with a large enough effect in the signal ratio, not every such curve was filed as active; the % refers to the signal ratio)
Outline: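 Soluble extracellular domains (6His-CD47, Avi-tag-biotinylated SIRPalpha) in PBS pH 7.4 with 0.05% IGEPAL CA-630. Compounds were preincubated 30 min at RT with CD47 and anti-His-Eu, then SIRPalpha and SAV-XL665 were added. TR-FRET 665/615 ratio.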

[14] = target: T2, Tyrosine-protein phosphatase non-receptor type substrate 1 (Homo sapiens) + Leukocyte surface antigen CD47 (Homo sapiens); assay: CD47-SIRPalpha protein protein interaction - Alpha assay qHTS validation (AID 1347059);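 note: bead proximity luminescence from CD47 binding SIRPalpha after compound preincubation with SIRPalpha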
Outline: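 In PBS (pH 7.4) with 0.05% IGEPAL CA-630, compound is preincubated with biotin-Avi-SIRPalpha ectodomain before His-CD47 ectodomain and affinity beads are added. Light-protected room-temperature incubations; AlphaScreen readout.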

[15] = target: N-terminal Xaa-Pro-Lys N-methyltransferase 1 (Homo sapiens) (UniProt Q9BV86); assay: qHTS Assay for Inhibitors of N-terminal methyltransferase 1 (NTMT1): LOPAC validation of the NTMT1 SAHH-coupled ThioGlo3 Assay (AID 1347143);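 note: SAH from peptide methylation measured as thiol fluorescence via SAHH coupling and ThioGlo3; potency is the fitted concentration of half-maximal effect; nearly all actives have a fitted effect of over 70% in size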
N-terminal Xaa-Pro-Lys N-methyltransferase 1 (Homo sapiens), sequence (Q9BV86 whole entry, looked up): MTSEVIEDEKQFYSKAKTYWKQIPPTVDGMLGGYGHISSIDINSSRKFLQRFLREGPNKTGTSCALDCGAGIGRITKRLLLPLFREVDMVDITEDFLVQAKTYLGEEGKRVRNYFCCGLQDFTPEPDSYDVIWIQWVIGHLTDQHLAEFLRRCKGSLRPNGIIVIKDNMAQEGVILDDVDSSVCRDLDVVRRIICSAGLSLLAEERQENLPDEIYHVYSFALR
Outline: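 In this qHTS pilot against the LOPAC set, 125nM NTMT1 met compounds tested at multiple concentrations, and fluorescence was normalized to background.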

[16] = qHTS to identify inhibitors of the type 1 interferon - major histocompatibility complex class I in skeletal muscle: primary screen against the NCATS LOPAC collection (AID 1347405);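 note: human myoblasts with HiBiT tag on endogenous HLA-B stimulated by IFN-beta; lytic HiBiT luminescence reporting HLA-B protein level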
Outline: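 IFN-beta-stimulated (4 ng/ml) HLA-B HiBiT knock-in myoblasts, compound-treated 24 hrs up to 46 uM final; signal via LgBiT complementation and furimazine luminescence.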

[17] = qHTS for inhibitors of adenylyl cyclases using a fission yeast platform: a pilot screen against the NCATS LOPAC library (AID 1347410)
Outline: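 S. pombe CHP2027 (AC9-GNAS-PDE4D2) carrying a PKA-repressed fbp1-GFP reporter was exposed to LOPAC compounds (final up to 57 µM) for 18 h at 30C in the dark, in EMM with histidine, lysine and uracil; GFP gain-of-signal read by laser scanning cytometry.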

[18] = Validation qHTS assay for inhibitors of Activation Induced Cytidine Deaminase (AID): UDG Counterscreen signal (AID 1347427)
Outline: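 Fluorescence at 560 nm excitation, 665 nm emission reports UDG signal after 250 mM NaOH (2x) addition and 30 min. Enzymes (AID 1 uM, UDG 2 U/mL, at 4/3x) preincubated 10 min with compound, then 4 h with 4x 250 nM DJC20/DJC23 substrate at room temperature.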

[19] = target: Single-stranded DNA cytosine deaminase (Homo sapiens) (UniProt Q9GZX7); assay: Validation qHTS assay for inhibitors of Activation Induced Cytidine Deaminase (AID): AID signal (AID 1347429)
Outline: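 Compounds (up to 114 uM final) are tested against AID plus UDG using DJC20/DJC23 FRET substrate. Reactions incubate 4 hr at room temperature, receive NaOH for 30 min, and are read at Ex 540/Em 590 nm.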

[20] = target: Calcium and integrin-binding protein 1 (Homo sapiens) (UniProt Q99828); assay: Validation qHTS for Identification of Calcium Integrin Binding protein 1 (CIB1) Competitor (AID 1508618)
Calcium and integrin-binding protein 1 (Homo sapiens), sequence (Q99828 whole entry, looked up): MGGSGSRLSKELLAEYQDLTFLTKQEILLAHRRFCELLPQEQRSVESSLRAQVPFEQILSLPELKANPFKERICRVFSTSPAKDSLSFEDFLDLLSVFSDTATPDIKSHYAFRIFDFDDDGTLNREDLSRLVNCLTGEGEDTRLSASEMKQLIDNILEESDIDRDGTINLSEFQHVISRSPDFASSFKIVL
Outline: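 CIB1-GST (1 uM final) incubated 15 min at room temperature with compounds (up to 114 uM), then FITC-labelled alphaIIb peptide (100 nM) added. FP read (Ex 480/Em 540) after 15 min, pH 7.4 buffer containing 5 mM CaCl2.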

[21] = Primary qHTS for small molecule stabilizers of the endoplasmic reticulum resident proteome: Secreted ER Calcium Modulated Protein (SERCaMP) assay (AID 1508630)
Outline: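 The SH-SY5Y reporter protocol was run at 3 concentrations up to 38.3 uM (primary) or 11 concentrations (follow-up): 16 h compound, 100 nM thapsigargin for 4 h, then extracellular luciferase luminescence.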

[22] = target: Papain (Carica papaya) (UniProt P00784); assay: Primary qHTS assay for inhibitors of the protease papain (AID 1645873);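 note: papain turnover of Z-FR-AMC read as the AMC fluorescence gain over 10 min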
[23] = target: Catechol O-methyltransferase (Homo sapiens) (UniProt P21964); assay: Confirmatory Screen for Target Class Profiling of Small Molecule Inhibitors of Methyltransferases (AID 1745852); settings: MTase-Glo luminescence, SAH detection, recombinant enzyme; measured here: COMT max response; stronger effect = lower value
[24] = target: Guanidinoacetate N-methyltransferase (Homo sapiens) (UniProt Q14353); assay: as above; settings: activity change, negative = inhibition: at 57.3 µM (top of the series) unless noted
[25] = target: Nicotinamide N-methyltransferase (Homo sapiens) (UniProt P40261); assay: as above; settings: MTase-Glo luminescence, SAH detection, recombinant enzyme; measured here: NNMT max response; stronger effect = lower value
[26] = target: Phenylethanolamine N-methyltransferase (Homo sapiens) (UniProt P11086); assay: as above; settings: MTase-Glo luminescence, SAH detection, recombinant enzyme; measured here: PNMT max response; stronger effect = lower value
Phenylethanolamine N-methyltransferase (Homo sapiens), sequence (P11086 whole entry, looked up): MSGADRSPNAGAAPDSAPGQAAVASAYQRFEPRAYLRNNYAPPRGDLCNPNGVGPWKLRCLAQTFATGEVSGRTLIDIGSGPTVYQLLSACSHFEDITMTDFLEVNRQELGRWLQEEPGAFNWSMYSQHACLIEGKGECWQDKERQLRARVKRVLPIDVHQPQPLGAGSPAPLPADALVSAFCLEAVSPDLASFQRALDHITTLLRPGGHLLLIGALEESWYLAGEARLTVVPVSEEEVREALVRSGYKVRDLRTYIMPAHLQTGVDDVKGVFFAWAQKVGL

[27] = target: Metallo-beta-lactamase type 2 (Klebsiella pneumoniae) (UniProt C7C422); assay: qHTS to identify inhibitors of the New Delhi Metallo-beta-lactamase (NDM): assay validation screen against the NCATS LOPAC Collection (AID 1794843)
Metallo-beta-lactamase type 2 (Klebsiella pneumoniae), sequence (C7C422 whole entry, looked up): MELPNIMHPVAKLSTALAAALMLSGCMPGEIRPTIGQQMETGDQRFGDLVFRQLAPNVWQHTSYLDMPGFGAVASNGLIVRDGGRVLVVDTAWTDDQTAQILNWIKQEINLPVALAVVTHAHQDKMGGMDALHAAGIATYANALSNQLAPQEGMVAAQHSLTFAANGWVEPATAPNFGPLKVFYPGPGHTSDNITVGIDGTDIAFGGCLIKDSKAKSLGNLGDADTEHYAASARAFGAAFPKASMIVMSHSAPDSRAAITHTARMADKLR
Outline: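 Absorbance at 485 nm from nitrocefin turnover (50 uM solution added), read at plateau, gives the read-out. Compounds in DMSO were incubated first with 2 nM final NDM-1 in pH 7.0 HEPES buffer containing 1 uM ZnSO4 and 0.01% Tween20.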

[28] = target: Glutathione peroxidase 1 (Homo sapiens) (UniProt P07203); assay: Primary qHTS Assay for Inhibitors of Recombinant Selenoprotein Glutathione Peroxidase 1 (GPX1) (AID 1845191); note: nearly all actives have a fitted effect of over 65% in size
Glutathione peroxidase 1 (Homo sapiens), sequence (P07203 whole entry, looked up): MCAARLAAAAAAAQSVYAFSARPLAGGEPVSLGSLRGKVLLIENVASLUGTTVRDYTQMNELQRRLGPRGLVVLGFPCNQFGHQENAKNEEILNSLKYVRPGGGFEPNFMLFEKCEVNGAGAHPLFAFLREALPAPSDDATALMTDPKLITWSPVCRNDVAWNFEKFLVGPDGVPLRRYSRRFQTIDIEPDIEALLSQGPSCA
Outline: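 GPX1 10 nM, GR 100 nM, GSH 1 mM, NADPH 0.5 mM, CHP 0.5 mM (final). 30-min cpd preincubation, RT. Ex340/Em450 read t=0, t=15 min.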

[29] = target: Phospholipid hydroperoxide glutathione peroxidase GPX4 (Homo sapiens) (UniProt P36969); assay: Primary qHTS Assay for Inhibitors of Recombinant Selenoprotein Glutathione Peroxidase 4 (GPX4) (AID 1845192); settings: outcome: dose series up to 50 µM unless noted; note: nearly all actives have a fitted effect of over 65% in size
Phospholipid hydroperoxide glutathione peroxidase GPX4 (Homo sapiens), sequence (P36969 whole entry, looked up): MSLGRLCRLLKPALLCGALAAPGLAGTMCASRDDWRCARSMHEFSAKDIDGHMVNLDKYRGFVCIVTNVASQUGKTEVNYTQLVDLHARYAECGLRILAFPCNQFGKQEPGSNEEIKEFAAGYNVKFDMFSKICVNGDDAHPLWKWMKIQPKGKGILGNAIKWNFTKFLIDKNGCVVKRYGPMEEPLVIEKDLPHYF
Outline: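 qHTS, GR-coupled: GPX4 200 nM + cpd 30 min RT → GSH 1 mM, NADPH 0.5 mM, GR 100 nM → CHP 0.5 mM start; fluor 340/450 at t0 and t15 min; no-enzyme wells as control.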

Oc1cc2c(c(Cl)c1O)CCNCC2c1ccccc1 (centres undefined)
inactive: outcome [1] | Potency [2] | outcome [3] | outcome [4] | Potency [5] | outcome [6] | outcome [7] | outcome [8] | Potency [9] | Potency [10] | Potency [11] | outcome [12] | outcome [13] | Potency [14] | Potency [16] | outcome [17] | outcome [18] | Potency [19] | outcome [20] | Potency [21] | Potency [22] | Potency [27] | Potency [28] | Potency [29]
active: Potency [15] 39.8 µM
72.9%: activity [23]
7.26%: activity [26]
2.7%: activity change, negative = inhibition [24]
-10.3%: activity [25]
